Screens from PubChem BioAssay.
Peg3 promoter = Peg3 promoter activity inhibition; inhibition, % at 20 µM; AID 588405; HeLa PEG-Prom luciferase reporter, luminescence, overnight; 360,000 tested, 1.7% active;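 active means inhibition of at least 50% at 20 µM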
KKLEB tox = CF airway cell cytotoxicity counter-screen. 360,000 tested, 0.36% active. KKLEB CF airway cells viability, ATPlite luminescence, overnight; hits give low values; cells stimulated with P. aeruginosa culture filtrate. activity change (cytotoxicity), % at 5 µM;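 active means corrected activity change at or below -50% at 5 µM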
MITF TRPM1 inh = reduces MITF-dependent TRPM1 promoter luciferase signal; AID 488899; SK-MEL-5 TRPM1 promoter luciferase, 24 h; inhibition, % at 12.5 µM; 330,000 tested, 0.83% active;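 active means mean inhibition across replicates of 60% or more, whatever share of single replicates reaches that level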
CF NFkB inh = cystic fibrosis NF-kB activation inhibition; AID 588850; KKLEB NF-kB-GFP reporter, PAF-induced, GFP fluorescence overnight; 360,000 tested, 0.86% active; inhibition, % at 5 µM;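 active means at least 50% inhibition at 5 µM, scaled per plate between neutral and stimulator controls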;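 further: PAF is a Pseudomonas aeruginosa culture filtrate used as stimulus; plate controls were PAF-stimulated DMSO wells for no effect and unstimulated DMSO wells for full effect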
HIF-2a inh = HIF-2a inhibition | 786-0 RCC cells HIF-2a reporter, luciferase luminescence, overnight | inhibition, % at 18.8 µM | 360,000 tested, 0.72% active;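 active means inhibition of the luminescence signal of 40% or more relative to plate controls, in a single-dose primary screen at 18.75 µM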
Shn3 3UTR inh = reduces Shn3 3'UTR luciferase signal in osteoblasts | 360,000 tested, 0.52% active | inhibition, % at 12.5 µM | Clone20 osteoblast Shn3 3'UTR firefly luciferase, 24 h;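 active means mean inhibition of at least 75% with every replicate also reaching 75%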;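 further: 0% = median of neutral control wells and 100% = pilot-screen positive control compound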
Active calls of the source: *; . = not tested or not shown. In the library only some 2.7% were active in any assay of this set; here they are far more common.

SMILES	Peg3 promoter	KKLEB tox	MITF TRPM1 inh	CF NFkB inh	HIF-2a inh	Shn3 3UTR inh
Cc1cccnc1C(NC(=O)C1CCN(Cc2ccc(Cl)cc2)CC1)c1ccccc1 (configuration not stated)	13	-6	.	13	-3	10
CC(=O)N1c2ccccc2Sc2ccc3ccccc3c21	17	13	.	-20	21	-11
COc1cc(OC)cc(C(=O)NC(=S)Nc2cc3oc4ccccc4c3cc2OC)c1	38	-52*	8	55*	6	9
Nc1ccc(O)c(-c2nc3ccccc3s2)c1	-107	1	1	-19	-99	-48
COc1ccc(Cc2nn3c(-c4ccccc4Br)nnc3s2)cc1	-5	-8	-3	53*	-31	23
